Screening results as filed in PubChem BioAssay.
A selection: hits, their analogues and other compounds. The true share with any hit is near 4.1%.
NLRP3 yeast inh = NALP3 inhibition in yeast; Yeast reconstituted NLRP3/ASC/caspase-1, beta-gal luminescence, 24 h; inhibition, % at 10 µM; 330,000 compounds, 0.39% hits; AID 2825;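 active = inhibition of 50% or more; inactive = inhibition below 50%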
tim23-1 inh = inhibits growth of tim23-1 mutant yeast | S. cerevisiae tim23-1 growth, BacTiter-Glo luminescence, 24 h | inhibition, % at 20 µM | 330,000 compounds, 1.3% hits;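 active = growth inhibition of the mutant yeast at or above 50%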;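 note: temperature-sensitive mutant grown at 25 °C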
tim10-1 inh = inhibits growth of tim10-1 mutant yeast. S. cerevisiae tim10-1 ts strain growth, BacTiter-Glo, 24 h. inhibition, % at 20 µM. 330,000 compounds, 2.2% hits. AID 463190;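 active = inhibition of at least 40%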;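 note: mutant grown at 25 °C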
NALP1 inh = blocks the NALP1 inflammasome reconstituted in yeast | S. cerevisiae NALP1/ASC/caspase-1 growth, X-gal OD620, 72 h | inhibition, % at 10 µM | 280,000 compounds, 0.61% hits | AID 2071; in the data active = inhibition mostly above about 24%, no sharp cut-off; inactive = mostly below about 32%
PfHsp90 set2 = reduces growth (ATP signal) of yeast expressing P. falciparum Hsp90. S. cerevisiae expressing PfHsp90, BacTiter-Glo ATP, 48 h; yeast lacking PDR1 and PDR3 efflux regulators. inhibition, % at 9.4 µM. 310,000 compounds, 0.32% hits. AID 504621;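 active = every replicate shows inhibition above about 80%, whatever the replicate mean, limit read from the data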
TIM10 inh = inhibits growth of TIM10 yeast strain | S. cerevisiae TIM10 strain growth, BacTiter-Glo luminescence, 24 h | AID 463195 | inhibition, % at 10 µM | 330,000 compounds, 1.4% hits;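 active = inhibition of 40% or more at the single tested concentration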;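 note: wild-type TIM10 isogenic control strain grown at permissive 25 °C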
NALP3 yeast conf = confirmation of NALP3 inhibitors in yeast; 1,300 compounds, 81% hits; yeast expressing human NALP3, luminescence; shares compounds with NLRP3 yeast inh; inhibition, % at 10 µM; in the data active = inhibition above about 48%
Casp1-ASC yeast = counter-screen for NALP3 inhibitors: yeast caspase-1-ASC. shares compounds with NLRP3 yeast inh. yeast expressing Caspase-1-ASC, luminescence counter screen. inhibition, % at 10 µM. 1,000 compounds, 66% hits. AID 488784
NALP3 retest = retest-confirmed inhibitor of NALP3 in yeast; AID 488794; 1,000 compounds, 53% hits; shares compounds with NLRP3 yeast inh; yeast expressing human NALP3, luminescence read-out; inhibition, % at 10 µM
Of the large screens only hits and unclear results are named; the others gave an inactive call (follow-up assays come after a bar, where shown). Cut-off read from the data, not from the text of the source, unless noted: active = inhibition above about 50%; inactive = the rest.

CC(=O)OCC(=O)[C@H]1CC[C@H]2[C@@H]3CC=C4C[C@@H](O)CC[C@]4(C)[C@H]3CC[C@]12C	NLRP3 yeast inh 65 | NALP3 yeast conf 77 | Casp1-ASC yeast 56 | NALP3 retest inactive
NC(=O)C1CCN(C(=O)COc2ccc3ccc(=O)oc3c2)CC1	none
CCOc1cc(C2Nc3ccccc3C(=O)N2c2ccccc2)c(Br)cc1OCC(=O)O (stereo not drawn)	none | NALP3 yeast conf inactive
CCN(CC)S(=O)(=O)c1cc(OC)c(Cl)cc1Cl	NLRP3 yeast inh 55 | NALP3 yeast conf 64 | Casp1-ASC yeast 53 | NALP3 retest 50
O=c1[nH]c(-c2ccccn2)nc2sc(-c3ccccc3)cc12	none (no result: NLRP3 yeast inh, tim23-1 inh, tim10-1 inh, TIM10 inh)
CC(=O)N(/N=C1\Sc2ccccc2C1=O)c1ccccc1C	NLRP3 yeast inh 54 (no result: PfHsp90 set2) | NALP3 yeast conf 48 | Casp1-ASC yeast inactive | NALP3 retest inactive
N#Cc1ccc(C(=O)OCCCc2cc3ccccc3c(=O)o2)cc1	NLRP3 yeast inh 66 (no result: NALP1 inh) | NALP3 yeast conf 61 | Casp1-ASC yeast 61 | NALP3 retest 63
CCOc1ccc(/C(O)=C2/C(=O)C(=O)N(CCCN3CCOCC3)C2c2ccc(F)cc2)cc1C (stereo not drawn)	NLRP3 yeast inh 50 | NALP3 yeast conf 67 | Casp1-ASC yeast inactive | NALP3 retest inactive
c1cc(-c2cc3cc4c(cc3cn2)OCO4)cs1	NLRP3 yeast inh 57 (no result: NALP1 inh) | NALP3 yeast conf 51 | Casp1-ASC yeast inactive | NALP3 retest inactive
N#Cc1ccccc1OCC(=O)Nc1cccc(S(=O)(=O)N2CCCC2)c1	none (no result: NALP1 inh)
Clc1cccc(Nc2ncnc3c2cnn3-c2ccccc2)c1	NLRP3 yeast inh 53 (no result: NALP1 inh) | NALP3 yeast conf 61 | Casp1-ASC yeast inactive | NALP3 retest inactive
CSc1nnc(NC(=O)C2CCCCC2)s1	NLRP3 yeast inh 55 (no result: NALP1 inh) | NALP3 yeast conf 75 | Casp1-ASC yeast 58 | NALP3 retest inactive
O=C(C[n+]1ccccc1)N/N=C/c1cc(Br)ccc1O	NLRP3 yeast inh 64 | NALP3 yeast conf 66 | Casp1-ASC yeast 51 | NALP3 retest 66
O=C(O)c1cccc(NC(=O)c2ccccc2)c1	none (no result: NLRP3 yeast inh, tim23-1 inh, tim10-1 inh, NALP1 inh, TIM10 inh)
CCCC(=O)c1ccc(N2CCCC2)c(F)c1	NLRP3 yeast inh 55 | NALP3 yeast conf inactive
NCCOc1ccccc1-c1ccccc1	NLRP3 yeast inh 54 | NALP3 yeast conf 66 | Casp1-ASC yeast 56 | NALP3 retest 50
Cc1cc(NC(=O)CN2C(=O)S/C(=C\c3ccccc3)C2=O)no1	none
Nc1nc2ccccc2cc1-c1cccs1	NLRP3 yeast inh 51 | NALP3 yeast conf 69 | Casp1-ASC yeast 59 | NALP3 retest 63
O=C(NC1CCCC1)C1CCN(S(=O)(=O)c2ccccc2)CC1	none
Cc1onc(-c2ccccc2)c1C(=O)OCc1nnc(-c2ccccc2)o1	none (no result: NALP1 inh)
CCn1c(C)csc1=NC(=O)c1ccccc1	NLRP3 yeast inh 53 | NALP3 yeast conf 61 | Casp1-ASC yeast inactive | NALP3 retest inactive
CCc1cccc(NC(=S)N2CCC(c3ccccc3)C2)c1 (stereo not drawn)	NLRP3 yeast inh 52 | NALP3 yeast conf 56 | Casp1-ASC yeast 62 | NALP3 retest inactive
Cc1c(C(=O)O)c(C(=O)O)c2n1CCS2	none
CCOC(=O)c1ccc(NC(=S)N2CCC(O)CC2)cc1	none
Cc1ccc(CC(=O)O/N=C(\N)c2ccncc2)cc1	none
COc1ccc(CNC(=O)c2ccc(S(=O)(=O)N3CC(C)CC(C)C3)cc2)cc1OC (stereo not drawn)	none (no result: NLRP3 yeast inh, tim23-1 inh, tim10-1 inh, NALP1 inh, TIM10 inh)
CC(=O)c1ccc(NC(=O)COC(=O)Cn2cnc3ccccc32)cc1	none (no result: NALP1 inh)
CC12C(=O)N(c3ccc(OC(=O)c4ccco4)cc3)C(=O)C1C1c3ccccc3C2c2ccccc21 (stereo not drawn)	none
O=C(O)CN1C(=O)C2(OCCO2)c2cc(Br)ccc21	none (no result: NALP1 inh)
COc1ccc(N(Cc2cc(=O)[nH]c3ccccc23)C(=O)C(C)C)cc1	none
Cc1noc(C)c1CSCC(=O)N(C)CC(=O)Nc1ccccc1Br	none (no result: NALP1 inh, PfHsp90 set2)
CC(C(=O)N1CCc2ccccc21)N1CCN(c2cccc(C(F)(F)F)c2)CC1 (stereo not drawn)	none
Cc1cc(NC(=O)/C=C/c2ccccc2)no1	NLRP3 yeast inh 50 | NALP3 yeast conf 68 | Casp1-ASC yeast inactive | NALP3 retest inactive
N#Cc1cccnc1N1CCN(C(=O)c2ccc3c(c2)S(=O)(=O)c2ccccc2C3=O)CC1	none (no result: NALP1 inh)
COc1cc2c(cc1OC)C(NNC(=O)c1ccc(Br)o1)=NC(C)(C)C2	none
COCCN(C(=O)COC(=O)CCC1CCCC1)c1c(N)n(Cc2ccccc2)c(=O)[nH]c1=O	none (no result: NALP1 inh)
NCCc1nnc(SCc2c(F)cccc2Cl)o1	NLRP3 yeast inh 77 | NALP3 yeast conf 88 | Casp1-ASC yeast 72 | NALP3 retest 83
COc1ccc(OC)c(N(CC(=O)NN=C2CCN(C)CC2)S(=O)(=O)c2ccccc2)c1	none
CC(=O)N1N=C(c2ccc(Cl)cc2)OC1(C)C	NLRP3 yeast inh 71 | NALP3 yeast conf 51 | Casp1-ASC yeast 52 | NALP3 retest inactive
COc1ccc2c(c1)C(=O)N1[C@H]3c4cc(Cl)ccc4OC[C@@H]3[C@H](c3ccccc3)[C@]1(C)C(=O)N2	none (no result: NALP1 inh)
CC(=O)[C@H]1CCC2C3CC=C4C[C@@H](O)CC[C@]4(C)C3CC[C@@]21C (stereo partly drawn)	NLRP3 yeast inh 53 (no result: NALP1 inh) | NALP3 yeast conf 64
Cc1ccc(OCc2nc(-c3cccnc3)no2)cc1C	NLRP3 yeast inh 51 | NALP3 yeast conf 61 | Casp1-ASC yeast inactive | NALP3 retest inactive
Cc1cc(/C=C2\SC(=S)NC2=O)c(C)n1-c1ccccc1	none (no result: PfHsp90 set2)
COc1ccc(Oc2c(OC)cc([N+](=O)[O-])c3ncccc23)cc1	none (no result: NLRP3 yeast inh, tim23-1 inh, tim10-1 inh, NALP1 inh, TIM10 inh)
Cc1ccc(NC(=O)Cn2cccc2)cc1C	none
CN(C)C(=O)CCc1ccc2c3c([nH]c2c1)[C@]1(CCC2CCCC2)[C@@H](C(=O)N2CCOCC2)C[C@H](CC(=O)NCCc2ccccn2)C(=O)N1CC3	none (no result: NLRP3 yeast inh, NALP1 inh)
NCCc1nnc(SCc2c(Cl)cccc2Cl)o1	NLRP3 yeast inh 84, NALP1 inh 39 | NALP3 yeast conf 82 | Casp1-ASC yeast 83 | NALP3 retest 92
CCc1noc(C)c1C(=O)Nc1nc2ccc(F)cc2s1	NLRP3 yeast inh 68 (no result: NALP1 inh) | NALP3 yeast conf 78 | Casp1-ASC yeast 75 | NALP3 retest 66
COc1cccc(OC)c1C(=O)Nc1nc2ccc([N+](=O)[O-])cc2s1	NLRP3 yeast inh 55 | NALP3 yeast conf 74
Cc1ccc(NC(=S)NNC(C)(C)C)cc1	NLRP3 yeast inh 51 | NALP3 yeast conf inactive | Casp1-ASC yeast 61 | NALP3 retest inactive
O=C(CN1CCSCC1)N1CCc2[nH]c3ccc(Br)cc3c2C1	none (no result: NLRP3 yeast inh, tim23-1 inh, tim10-1 inh, PfHsp90 set2, TIM10 inh)
Cc1cccc(C(=O)O[C@@H]2[C@H](Cc3ccccc3)NS(=O)(=O)[C@H]3C[C@@H]4C=C[C@]23O4)c1	none (no result: NALP1 inh)
COc1cc(/C=C2/N=C(c3ccccc3F)OC2=O)cc(Cl)c1OS(C)(=O)=O	none
